Source: PubChem
Pf growth 96h: P. falciparum growth inhibition at 96 hours. P. falciparum luciferase reporter growth, 96 h. 320,000 tested, 6.9% active. Potency, µM (highest dose often 28.7 µM), actives largely listed as inhibitors. AID 504834; active = well fitted inhibition curve with a large enough effect; inconclusive = small, poorly fitted or top-dose-only effect, or another doubt; inactive = no such curve, though single readings can be large or run the other way
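Plates of compound plus infected erythrocytes (2% hematocrit, 0.05% parasitemia final) incubate 96 hours, 37 C, 5% CO2. Detection reagent added; reduced luminescence from the parasites' luciferase reporter flags inhibition.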
Pf growth 48h: P. falciparum growth inhibition at 48 hours (one generation). P. falciparum luciferase growth in erythrocytes, 48 h. Potency, µM (top dose mostly 28.7 µM), most hits filed as inhibitors. 310,000 tested, 5.9% active; active = well fitted inhibition curve with a large enough effect; inconclusive = small, poorly fitted or top-dose-only effect, or another doubt; inactive = no such curve, though single readings can be large or run the other way
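Erythrocytes infected with P. falciparum carrying an integrated firefly luciferase reporter (2% hematocrit, 0.1% parasitemia final) were exposed to compounds in RPMI 1640 with 0.5% Albumax at 37 C, 5% CO2. Growth inhibition was scored as reduced luminescence.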
NS1 function inh: blocks influenza NS1 protein function | 270,000 tested, 0.4% active | AID 2326 | Potency, µM (top dose mostly 46.1 µM); note: actives are rising curves; nearly all actives have a fitted effect of over 50% in size
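Read-out: OD600 growth recovery of NS1-expressing budding yeast. Cells grown overnight at 30C in -URA glucose medium, washed, resuspended and diluted 1:100 in 2% galactose assay medium, pH 6.0. Same strain lacking NS1 served as positive control.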
SARS PLP yeast: SARS-CoV PLP inhibition in yeast | S. cerevisiae expressing SARS-CoV PLpro, growth rescue | Potency, µM (series often up to 32.9 µM), hits mostly activators | 330,000 tested, 0.19% active | AID 485353; note: nearly all actives have a fitted effect of over 55% in size
Each line names hits and unclear results; the compound was inactive in the other large screens; ! = repeats disagree. An excerpt weighted towards active compounds, which were near 10% of everything screened. Unless noted, calls come from the whole dose curve.

COc1ccc(-n2c(C)cc(C(=O)COC(=O)Cc3n[nH]c(=O)c4ccccc34)c2C)cc1	Pf growth 96h 2.08µM, Pf growth 48h 11.7µM
COc1ccc2cc3cc(C(=O)NC(C)C)oc3nc2c1	Pf growth 96h 2.94µM (no result: Pf growth 48h)
COCC(C)n1c(C)cc(C(=O)CSc2nc3ccccc3c(=O)[nH]2)c1C (stereo unspecified)	Pf growth 96h inconclusive, Pf growth 48h inconclusive
Cc1cc(C)cc(C(=N)c2ccccc2Cc2cccc3ccccc23)c1	none (no result: Pf growth 96h, Pf growth 48h, SARS PLP yeast)
C=CCn1c(O)c(C(CC)=Nc2ccc(N(C)C)cc2)c(=O)[nH]c1=O	Pf growth 96h 1.7µM, Pf growth 48h 0.66µM
NS(=O)(=O)c1ccc(CNC(=O)C2CCCCC2)cc1	none (no result: Pf growth 96h)
Cc1cccn2c(=O)c3cc(S(=O)(=O)c4ccccc4)c(=N)n(Cc4ccco4)c3nc12	Pf growth 48h inconclusive
Cc1cc(/C=C\c2ccc3cc(N(C)C)ccc3[n+]2C)c(C)n1-c1ccccc1	Pf growth 96h 0.0033µM, Pf growth 48h 0.26µM (no result: NS1 function inh, SARS PLP yeast)
COC(=O)c1ccccc1NC(=O)Cn1cnc2ccc(S(=O)(=O)N3CCC(C)CC3)cc2c1=O	Pf growth 96h inconclusive
CC1(C)Oc2ccc(/C=C/C(=O)N3CCOCC3)c(O)c2C(N2CCOCC2)C1O (stereo unspecified)	none
COc1cc(OC)c2c(-c3cccc(-c4ccc(F)c(Cl)c4)c3)cc(=O)oc2c1	none (no result: Pf growth 96h, Pf growth 48h, NS1 function inh)
CCCCCn1ccc(=N)cc1	Pf growth 96h 1.5µM, Pf growth 48h 4.1µM
BrC(c1cccc2ccccc12)c1cccc2ccccc12	none (no result: Pf growth 96h, Pf growth 48h, SARS PLP yeast)
CCc1nnc(NC(=O)C(CC)c2ccccc2)s1 (stereo unspecified)	none
COc1ccc2c(c1)c(/C=C/c1cc[n+](C)cc1)cn2C	Pf growth 96h 0.37µM, Pf growth 48h 1.2µM
COc1ccc(-c2cc(C#N)nc(Cl)n2)cc1	none
O=S(=O)(c1ccc(O)cc1)c1ccc(O)cc1	Pf growth 96h inconclusive
CCCCCCN1CC(O)=C(c2ccccc2)C1=N	none (no result: Pf growth 96h)
CN1/C(=C\C(=S)NC(=O)c2cccc(Br)c2)C(C)(C)c2ccccc21	Pf growth 96h 12µM, Pf growth 48h inconclusive
O=C1Nc2ccccc2C12OC1CCCCC1O2 (stereo unspecified)	Pf growth 96h 3.7µM, Pf growth 48h 11.7µM
CCCCCCNC(=O)N[C@@H](C(=O)NCCC[C@H]1CN2C(=NC[C@@H]2Cc2ccccc2)N1CCc1cccc(OC)c1)C(C)C	Pf growth 96h 1.31µM, Pf growth 48h 13.1µM
COCCCn1c(-c2ccccc2Cl)n[nH]c1=S	Pf growth 96h 1.9µM
Cc1ccc(C)c(NC(=O)CCCCCCCCCCC2COCCO2)c1 (stereo unspecified)	Pf growth 96h 13µM, SARS PLP yeast 11µM
CC1(C)CC1C(=O)N/C(=C/CCCCSCC(N)C(=O)O)C(=O)O (stereo unspecified)	none (no result: NS1 function inh, SARS PLP yeast)
Cc1ccccc1NC(=O)c1ccc(NC(=O)c2ccco2)cc1	none (no result: Pf growth 96h)
CCOc1ccc(N=Nc2ccc(O)c3ncccc23)cc1	Pf growth 48h 0.74µM
CCOc1ccc(NC(=O)c2ccc3c(c2)OCCO3)cc1S(=O)(=O)N(CC)CC	Pf growth 96h 13µM, Pf growth 48h 13µM (no result: NS1 function inh)
O=C(O)CSCc1cnn(-c2ccccc2)c1-n1cccc1	Pf growth 48h 10.4µM
COCC(=O)c1[nH]c2ccccc2c1C	Pf growth 96h 3.7µM, SARS PLP yeast inconclusive
O=C1O/C(=C/Br)CCC1c1cccc2ccccc12 (stereo unspecified)	none (no result: Pf growth 96h, Pf growth 48h, SARS PLP yeast)
CCCCCC1CC(CC(=O)Nc2nncs2)C(=O)O1 (stereo unspecified)	Pf growth 96h 7.4µM
Cc1ccc(N(NC(=O)C(O)(c2ccccc2)c2ccccc2)C(=O)CCl)cc1	Pf growth 96h inconclusive, Pf growth 48h 5.2µM
CC(C)c1ccc(N(CC(=O)NC2CCCC2)C(=O)CCC(=O)Nc2ccccn2)cc1	none
CC(C)c1ccc(NC2CCCN(C(=O)CCc3cn[nH]c3)C2)cc1 (stereo unspecified)	Pf growth 96h inconclusive
Cc1nn(Cc2ccc(C(=O)Nc3ccc(C(=O)OC(C)C)cc3)o2)c(C)c1Cl	Pf growth 48h 15µM
Cc1ccc(CNC(=O)c2nnn(CC(=O)Nc3cccc(C)c3C)c2N)cc1	none
CCOc1ccccc1N(CC(=O)Nc1ccc2c(c1)OCO2)S(C)(=O)=O	none
CCc1ccc(C2=Nn3c(nnc3-c3cccs3)SC2)cc1	Pf growth 96h 1.9µM, Pf growth 48h 2.1µM
CS(=O)(=O)N(CC(=O)NCc1ccccn1)c1ccc2c(c1)OCCO2	Pf growth 96h 4.1µM
COc1ccccc1NC(=O)C1=C(C)Nc2nc(-c3ccc(N(C)C)cc3)nn2C1c1ccncc1 (stereo unspecified)	Pf growth 96h 9.3µM, Pf growth 48h 15µM
O=C(Nc1ccccc1C(F)(F)F)N1CCCCCC1	Pf growth 96h inconclusive
CC(=O)N1c2ccc(S(=O)(=O)NCC3CCC(C(=O)N(C)Cc4ccccc4)CC3)cc2CC1C (stereo unspecified)	Pf growth 96h inconclusive, Pf growth 48h 13µM
CC1CCN(S(=O)(=O)c2ccc3ncn(CC(=O)N(C)Cc4ccccc4)c(=O)c3c2)CC1	Pf growth 96h 14.7µM, Pf growth 48h inconclusive
O=C(CCl)N(c1ccccc1)c1ccccc1	Pf growth 96h 4.1µM, Pf growth 48h 1.7µM
COc1ccc(CCNCC2C(Oc3ccc(Cl)cc3)C(=O)N2c2ccccc2C)cc1OC (stereo unspecified)	Pf growth 96h inconclusive, Pf growth 48h inconclusive (no result: NS1 function inh)
CN(C)[C@@H]1C(=O)C(C(N)=O)=C(O)[C@@]2(O)C(=O)C3=C(O)c4c(O)ccc(Cl)c4[C@@](C)(O)C3C[C@@H]12 (stereo partly specified)	Pf growth 96h inconclusive
CCN(CC(=O)Nc1c(F)cccc1F)C(=O)c1nc2nccc(C)n2n1	none (no result: NS1 function inh)
COc1ccccc1C(=O)COC(=O)c1ccc(Cl)nc1	Pf growth 48h inconclusive (no result: NS1 function inh)
CCCCCC1CC(CC(C)C(=O)Nc2nncs2)C(=O)O1 (stereo unspecified)	Pf growth 96h inconclusive, Pf growth 48h inconclusive
Cc1cccc(C)c1NC(=O)NC1(C(=O)NCC2CCCO2)CCCCC1 (stereo unspecified)	none
C[C@H]1C[C@H]2[C@@H]3CCC4=CC(=O)C=C[C@]4(C)[C@@]3(F)[C@@H](O)C[C@]2(C)[C@@]1(O)C(=O)CO	Pf growth 96h inconclusive (no result: NS1 function inh, SARS PLP yeast)
CCC(C(=O)Nc1nnc(-c2ccco2)s1)c1ccccc1 (stereo unspecified)	Pf growth 96h 12µM
CCSc1nnc(-c2cccnc2)n1-c1ccc(C)c(Cl)c1	Pf growth 96h 4.65µM (no result: Pf growth 48h)
Cc1cc(/C=C2\SC(=O)NC2=O)c(C)n1-c1ccc(N(C)C)cc1	none
C=CCOC(=O)C1=C[C@@H](c2csc3ccccc23)C[C@@H](OCc2ccc(CO)cc2)O1	Pf growth 96h 13µM, Pf growth 48h inconclusive
CCOC(=O)N1CCC(n2c(SCC(=O)NCCC3=CCCCC3)nc3ccccc3c2=O)CC1	Pf growth 96h inconclusive, Pf growth 48h 9.28µM
CCCCC(=O)NC(NC(=S)N1CCOCC1)C(Cl)(Cl)Cl (stereo unspecified)	Pf growth 48h 8.3µM (no result: Pf growth 96h)
CCCCCNCc1cccn1C	none (no result: Pf growth 96h)
O=C(CN1CCCc2ccccc21)NCCc1ccc(F)cc1	Pf growth 96h inconclusive (no result: NS1 function inh)
